Results: PubChem BioAssay AID1159580 (chemical genetic matrix, 2015)
“And” between values parts separate entries of the source, which are not always exact repeats. Equal values may be shown once. Out of some 5,500 compounds screened, about 2,000 (36%) were called active. Another 18% or so got no clear call; they are omitted. No stated cut-off is given here; in the data, active means normalized growth mostly below about 0.91 (no sharp cut-off); inconclusive means no clear call, values can overlap the other calls; inactive means mostly above about 0.92. The list shows a part of the results.

Assay: chemical genetic growth profiling, strain panel (AID 1159580);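 further: tested at 20 µM; growth read once vehicle control cultures reached saturation at 30 °C; 1 = growth at the plate median or of vehicle wells; lower values mean less growth of the strain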
Details: S. cerevisiae deletion strains, growth OD

Measured: normalized growth

OC[C@H]1O[C@@H](Oc2ccc(O)cc2)[C@H](O)[C@@H](O)[C@@H]1O
inactive: locus YAL013W, strain DEP1, hits give low values 1.02 | locus YAL021C, strain ccr4, hits give low values 0.993 | locus YAL026C, strain drs2, hits give low values 1.02 | locus YAL030W, strain snc1, hits give low values 1.01 | locus YBL061C, strain skt5, hits give low values 1.02 | locus YBR009C, strain hhf1, hits give low values 1.02 | locus YBR021W, strain FUR4, hits give low values 0.988 | locus YBR023C, strain chs3, hits give low values 1.01 | locus YBR171W, strain sec66, hits give low values 1.01 | locus YBR229C, strain ROT2, hits give low values 1.02 | locus YBR231C, strain swc5, hits give low values 1 | locus YBR279W, strain paf1, hits give low values 1.01 | locus YCL011C, strain gbp2, hits give low values 1.01 | locus YCL016C, strain dcc1, hits give low values 0.992 | locus YCL029C, strain bik1, hits give low values 1.04 | locus YCL069W, strain vba3, hits give low values 1.01 | locus YCR088W, strain abp1, hits give low values 1.02 | locus YDL005C, strain med2, hits give low values 1.01 | locus YDL035C, strain GPR1, hits give low values 1 | locus YDL040C, strain nat1, hits give low values 1 | locus YDL074C, strain BRE1, hits give low values 1.03 | locus YDL101C, strain DUN1, hits give low values 1.02 | locus YDL134C, strain PPH21, hits give low values 1.02 | locus YDL185W, strain tfp1, hits give low values 1.02 | locus YDL192W, strain arf1, hits give low values 1.03 | locus YDR001C, strain nth1, hits give low values 1 | locus YDR069C, strain doa4, hits give low values 1.01 | locus YDR101C, strain arx1, hits give low values 1.01 | locus YDR137W, strain rgp1, hits give low values 1.02 | locus YDR159W, strain sac3, hits give low values 1.05 | locus YDR162C, strain NBP2, hits give low values 1.03 | locus YDR195W, strain ref2 1 | locus YDR297W, strain sur2, hits give low values 1 | locus YDR318W, strain mcm21, hits give low values 1.02 | locus YDR334W, strain swr1, hits give low values 1 | locus YDR335W, strain msn5, hits give low values 1.02 | locus YDR388W, hits give low values 1.01 | locus YDR392W, strain spt3, hits give low values 1.02 | locus YDR502C, strain sam2, hits give low values 1.01 | locus YEL003W, strain gim4, hits give low values 1.01 | locus YEL037C, strain rad23, hits give low values 0.999 | locus YEL061C, strain CIN8 (second series), hits give low values 1.01 | locus YEL061C, strain CIN8, hits give low values 1.01 | locus YER015W, strain faa2, hits give low values 1.01 | locus YER016W, strain bim1, hits give low values 1.01 | locus YER110C, hits give low values 1.03 | locus YER111C, strain swi4, hits give low values 1.01 | locus YER155C, strain BEM2 (second series), hits give low values 1.03 | locus YER155C, strain BEM2, hits give low values 0.999 | locus YER167W, strain BCK2, hits give low values 1.01 | locus YFR010W, strain ubp6, hits give low values 1.01 | locus YGL078C, strain dbp3, hits give low values 1.03 | locus YGL086W, strain mad1, hits give low values 1.01 | locus YGL167C, strain pmr1, hits give low values 1.02 | locus YGL173C, strain kem1, hits give low values 1.02 | locus YGL227W, strain vid30, hits give low values 1.01 | locus YGL240W, strain doc1, hits give low values 1.02 | locus YGL248W, strain PDE1, hits give low values 1.01 | locus YGL253W, strain hxk2, hits give low values 1.03 | locus YGR078C, strain PAC10, hits give low values 1.03 | locus YGR135W, strain pre9, hits give low values 1.03 | locus YGR252W, strain gcn5, hits give low values 1.02 | locus YHR013C, strain ard1, hits give low values 1.02 | locus YHR027C, strain rpn1, hits give low values 1.01 | locus YHR030C, strain SLT2, hits give low values 1 and 0.962 | locus YHR079C, strain IRE1 (second series), hits give low values 1.02 | locus YHR079C, strain IRE1, hits give low values 0.973 | locus YHR094C, strain hxt1, hits give low values 1.02 | locus YHR129C, strain ARP1, hits give low values 1.01 | locus YHR142W, strain chs7, hits give low values 1.01 | locus YHR200W, strain rpn10, hits give low values 1.02 | locus YIL066C, strain RNR3, hits give low values 1.01 | locus YIL073C, strain SPO22, hits give low values 1.08 | locus YIL125W, strain kgd1, hits give low values 1.02 | locus YIR030C, strain dcg1, hits give low values 1.01 | locus YJL092W, strain hpr5, hits give low values 1.01 | locus YJL095W, strain BCK1 (second series), hits give low values 1 | locus YJL095W, strain BCK1, hits give low values 1.04 and 0.973 | locus YJL115W, strain asf1, hits give low values 1 | locus YJL129C, strain trk1, hits give low values 1.03 | locus YJL134W, strain LCB3, hits give low values 1 | locus YJL154C, strain vps35, hits give low values 1.01 | locus YJL164C, strain tpk1, hits give low values 1.01 | locus YJL166W, strain qcr8, hits give low values 1.02 | locus YJL168C, strain set2, hits give low values 1.02 | locus YJL187C, strain SWE1 (second series), hits give low values 1.03 | locus YJL187C, strain SWE1, hits give low values 1.02 | locus YJR066W, strain TOR1, hits give low values 0.959 | locus YKL009W, strain mrt4, hits give low values 1.02 | locus YKL068W, hits give low values 1.01 | locus YKL085W, strain MDH1 (second series), hits give low values 1.01 | locus YKL085W, strain MDH1, hits give low values 1.01 | locus YKL160W, strain elf1, hits give low values 1 | locus YKR001C, strain vps1, hits give low values 1.03 | locus YKR026C, strain gcn3, hits give low values 1.01 | locus YKR091W, strain srl3, hits give low values 1 | locus YLL001W, strain dnm1, hits give low values 1.01 | locus YLL026W, hits give low values 1.01 | locus YLL041C, strain sdh2, hits give low values 1.03 | locus YLR027C, strain aat2, hits give low values 1.01 | locus YLR039C, strain RIC1, hits give low values 1.06 | locus YLR058C, strain SHM2, hits give low values 1.04 | locus YLR102C, strain apc9, hits give low values 1.02 | locus YLR113W, strain HOG1, hits give low values 0.944 | locus YLR221C, strain rsa3, hits give low values 1.01 | locus YLR258W, strain gsy2, hits give low values 1.01 | locus YLR262C, strain YPT6 (second series), hits give low values 1.03 | locus YLR268W, strain sec22, hits give low values 1.03 | locus YLR320W, strain mms22, hits give low values 1.03 | locus YLR330W, strain CHS5, hits give low values 1.01 | locus YLR342W, strain FKS1, hits give low values 1.01 | locus YLR357W, strain rsc2, hits give low values 1.03 | locus YLR370C, strain arc18, hits give low values 1.01 | locus YLR371W, strain rom2, hits give low values 1.01 | locus YLR384C, strain iki3, hits give low values 1.03 | locus YLR418C, strain cdc73, hits give low values 1.06 | locus YML016C, strain PPZ1, hits give low values 1 | locus YML032C, strain rad52, hits give low values 1.03 | locus YML120C, strain ndi1, hits give low values 1.01 | locus YML124C, strain tub3, hits give low values 1.02 | locus YMR058W, strain fet3, hits give low values 1.01 | locus YMR078C, strain ctf18, hits give low values 1.04 | locus YMR125W, strain sto1, hits give low values 1.03 | locus YMR129W, hits give low values 1.01 | locus YMR205C, strain PFK2, hits give low values 1 | locus YMR223W, strain ubp8, hits give low values 1.02 | locus YMR231W, strain pep5, hits give low values 1.01 | locus YMR307W, strain GAS1, hits give low values 0.945 | locus YNL067W, strain RPL9B, hits give low values 1.02 | locus YNL071W, strain lat1, hits give low values 1.01 | locus YNL183C, strain NPR1, hits give low values 0.963 | locus YNL209W, strain ssb2, hits give low values 1.02 | locus YNL233W, strain BNI4, hits give low values 1.02 | locus YNL248C, strain rpa49, hits give low values 1.03 | locus YNL250W, strain rad50, hits give low values 1.05 | locus YNL271C, strain bni1, hits give low values 1.02 | locus YNL298W, strain CLA4, hits give low values 1.02 | locus YNL307C, strain MCK1, hits give low values 1.02 | locus YNL322C, strain KRE1 (second series), hits give low values 1 | locus YNR049C, strain mso1, hits give low values 1.02 | locus YNR052C, strain pop2, hits give low values 1.03 | locus YOL006C, strain TOP1, hits give low values 1.06 | locus YOL012C, strain htz1 0.901 | locus YOL147C, strain pex11, hits give low values 1.01 | locus YOR001W, strain rrp6, hits give low values 1.01 | locus YOR061W, strain CKA2, hits give low values 1.02 | locus YOR069W, strain VPS5, hits give low values 1.01 | locus YOR070C, strain gyp1, hits give low values 1.01 | locus YOR080W, strain dia2, hits give low values 1 | locus YOR083W, strain WHI5, hits give low values 0.992 | locus YOR106W, strain vam3, hits give low values 0.992 | locus YOR136W, strain idh2, hits give low values 1.03 | locus YOR144C, strain elg1, hits give low values 1.02 | locus YOR184W, strain ser1, hits give low values 1.05 | locus YOR231W, strain MKK1, hits give low values 0.958 | locus YOR265W, strain rbl2, hits give low values 0.991 | locus YOR270C, strain vph1, hits give low values 1.05 | locus YOR290C, strain snf2, hits give low values 0.993 | locus YOR316C, strain cot1, hits give low values 1.02 | locus YPL051W, strain arl3, hits give low values 0.989 | locus YPL055C, strain LGE1, hits give low values 1.04 | locus YPL078C, strain atp4, hits give low values 1.01 | locus YPL106C, strain sse1, hits give low values 0.995 | locus YPL240C, strain hsp82, hits give low values 1.01 | locus YPL241C, strain CIN2, hits give low values 1.01 | locus YPL256C, strain CLN2, hits give low values 0.977 | locus YPR119W, strain clb2, hits give low values 1.03 | locus YPR141C, strain kar3, hits give low values 1.02 | locus YPR163C, strain tif3, hits give low values 1.03 | locus YPR167C, strain met16, hits give low values 1.03 | strain wtn01, hits give low values 1.02
